High-throughput results: PubChem BioAssay, National Center for Advancing Translational Sciences (NCATS)
This excerpt belongs to a sample that is enriched for hits.
IL-1B inflam inh: inhibitors of inflammasome signaling (IL-1 beta secretion); activity change, % at 57.5 µM; 360,000 compounds, 4.7% hits; AID 743279; THP-1 LPS/ATP IL-1B secretion, AlphaLISA, 16 h; hits give low values; in the data active = activity change below about -50%; inconclusive = mostly about -30% to -49%
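THP-1 cells pretreated 1 hr with compounds (up to 57.5 uM final), then stimulated with LPS (250 ng/mL final) plus ATP (1.25 mM final); secreted IL-1B measured by AlphaLISA after 16 hr, decreased signal indicating inhibition.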
TDP1 cell noCPT: qHTS for Inhibitors of human tyrosyl-DNA phosphodiesterase 1 (TDP1): qHTS in cells in absence of CPT | DT40 Tdp1-/- hTDP1 cells, no CPT, ATP luminescence, 48 h | 420,000 compounds, 15% hits | AID 686978, 2013 | Potency, µM (series often up to 46.2 µM), for the others: at the highest dose activity change, negative = growth inhibition, hits mostly inhibitors; also: potency is read from the fitted curve at half-maximal effect; nearly all actives have a fitted effect of over 55% in size
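DT40 Tdp1-/-;hTDP1 cells, no CPT (DMSO vehicle only), 400 cells/well; compounds pin-transferred; ≥48 hr, 37 °C; CellTiter-Glo 30 min RT dark, luminescence read.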
ALOX12 inh: ALOX12 (human) lipoxygenase inhibition; purified 12hLO, xylenol orange hydroperoxide absorbance; Potency, µM (top dose mostly 108 µM), for inactives: at the top dose activity change, negative = inhibition, usual class: inhibitors; 580,000 compounds, 1.1% hits; AID 1671190; also: potency is read from the fitted curve at half-maximal effect
Target sequence (P18054 whole entry, looked up): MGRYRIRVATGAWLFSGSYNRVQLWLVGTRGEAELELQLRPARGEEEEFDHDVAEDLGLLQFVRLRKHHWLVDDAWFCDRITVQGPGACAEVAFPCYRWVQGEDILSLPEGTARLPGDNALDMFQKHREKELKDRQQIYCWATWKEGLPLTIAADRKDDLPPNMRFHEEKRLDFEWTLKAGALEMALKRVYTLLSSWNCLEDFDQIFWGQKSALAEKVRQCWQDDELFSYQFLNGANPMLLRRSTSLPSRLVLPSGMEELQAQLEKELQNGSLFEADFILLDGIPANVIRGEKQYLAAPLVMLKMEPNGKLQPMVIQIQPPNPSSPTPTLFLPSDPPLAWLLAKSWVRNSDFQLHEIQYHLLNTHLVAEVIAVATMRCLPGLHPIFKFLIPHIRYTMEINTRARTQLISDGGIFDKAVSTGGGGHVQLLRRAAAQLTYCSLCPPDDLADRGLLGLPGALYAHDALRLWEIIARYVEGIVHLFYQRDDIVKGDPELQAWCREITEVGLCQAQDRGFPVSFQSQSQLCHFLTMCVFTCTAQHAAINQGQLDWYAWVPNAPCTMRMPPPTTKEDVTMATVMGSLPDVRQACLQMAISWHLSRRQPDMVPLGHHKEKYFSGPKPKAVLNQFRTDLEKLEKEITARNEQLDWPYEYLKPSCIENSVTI
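Hydroperoxide product was detected by ferrous iron/xylenol orange as the 573 to 405 nm absorbance ratio. Arachidonic acid at 40 uM (final) was turned over for 30 min at room temperature by 150 nM human 12hLO, pH 7.0 Hepes buffer, after 15 min compound preincubation.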
HT1080 IDH1KD tx: kills HT-1080 cells with IDH1 knockdown; Potency, µM (series often up to 46.1 µM), for inactives: at the highest dose activity, negative = toxicity, most hits filed as cytotoxic; HT-1080 IDH1 knockdown viability, ATP luminescence, 48 h; 360,000 compounds, 2% hits;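 also: potency is read from the fitted curve at half-maximal effect; 0% = DMSO wells and -100% = cell-free medium wells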
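Assay cells: HT-1080 with IDH1 knockdown, 750 per well, RPMI/5% FBS. Exposure: 48 h at 37 °C following 2 h pre-incubation. Read: CellTiter-Glo luminescence; fitted concentration-response, curve class assigned.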
DT40 TDP1 CPT: DT40-hTDP1 cell growth loss with CPT | chicken DT40 Tdp1-/-;hTDP1 cells + 20 nM CPT, ATP luminescence, 48 h | Potency, µM (doses to about 46.2 µM), inactives show at the top dose activity change, negative = growth inhibition, most hits filed as inhibitors | 420,000 compounds, 12% hits | AID 686979; also: potency is read from the fitted curve at half-maximal effect; nearly all actives have a fitted effect of over 55% in size
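Chicken DT40 Tdp1-/- cells complemented with human TDP1, 400 cells/well, exposed to compounds plus 20 nM camptothecin for at least 48 h at 37 C; viability read as ATP content by CellTiter-Glo luminescence.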
HT1080NT lethal: kills 2HG-producing HT-1080-NT fibrosarcoma cells; HT-1080-NT fibrosarcoma viability, CellTiter-Glo ATP luminescence, 48 h; Potency, µM (titrated, usually from 46.1 µM), inactives show at the top dose activity, negative = less viability, actives largely listed as cytotoxic; 360,000 compounds, 1.6% hits; AID 686970;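 also: NT is the 2HG producing partner of a matched IDH1 knockdown line; potency is read from the fitted curve at half-maximal effect; 0% = DMSO-treated cells and -100% = media-only wells without cells; nearly all actives have a fitted effect of over 55% in size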
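Compounds were tested in concentration-response format on HT-1080-NT cells for 48 hours at 37 degrees C. Cell viability came from CellTiter-Glo luminescence; curves were classified by r2, response magnitude and activity.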
Starred values were filed as active, the others as inactive; i = inactive; ? = inconclusive; nt = not tested or not shown; ! = not active in a repeat; [ ] = dose if it differs, or a comment. Unless noted, calls follow the shape of the dose curve; as a rule, active = well fitted curve in the direction sought with a large enough effect; inconclusive = small, poorly fitted or top-dose-only effect, or another doubt; inactive = no such curve, though single readings can be large; an effect the other way counts as inactive or inconclusive. Unless noted, % is scaled to controls: 0 for no effect and ±100 for the full control effect.

SMILES	IL-1B inflam inh	TDP1 cell noCPT	ALOX12 inh	HT1080 IDH1KD tx	DT40 TDP1 CPT	HT1080NT lethal
CN(C)C(=O)c1ccc(-c2nccc(NCc3cccs3)n2)cc1	nt	-7.8%	?	nt	-11.9%	nt
CN(c1ccccc1)S(=O)(=O)c1cccc(C(=O)Nc2ccc(N3CCOCC3)cc2)c1	?	18.4µM*	?	-5.8%	?	-11.3%
Clc1ccc(C(c2cccs2)N2CCNCC2)cc1 (stereo not drawn)	-50.2*	18.4µM*	-13.2%	?	13µM*	-11.1%
CCn1ncc(N2CCCC(CC(=O)NCCc3ccccc3)C2)cc1=O (stereo not drawn)	nt	nt	-3.5%	nt	nt	nt
COc1ccccc1CNC(=O)c1ccc(CN2C(=O)NC3(CCOCC3)C2=O)cc1	nt	nt	10.5%	nt	nt	nt
CCc1ccc(NC(=O)CN2C(=O)CSc3ccc(S(=O)(=O)N(C)C)cc32)cc1	nt	-20.6%	-21.6%	nt	-12.5%	nt
COc1cc(O)c(C(C)=O)c2c1C=CC(C)(C)O2	31.9	?	3.3%	0.2%	-10.5%	4.1%
O=[N+]([O-])c1ccc2nc(-[n+]3c(-c4ccccc4)cc(-c4ccccc4)cc3-c3ccccc3)[nH]c2c1	?	20.6µM*	nt	-13.0%	23.1µM*	-1.3%
COc1cccc(/C=C(/C#N)c2nc3ccccc3[nH]2)c1OC(C)C	nt	nt	-27.6%	nt	nt	nt
CC(C)CNC(=O)C1(C)CCCN1Cc1ccc(OC(F)(F)F)cc1 (stereo not drawn)	14.2	?	-16.2%	2.1%	?	-25.9%
COc1cccc(NC(=O)C2=COC3=NC(=O)N(Cc4ccccc4)CCN23)c1	nt	nt	1.1%	nt	nt	nt
COc1ccc(NC(=O)C2Cc3c(-c4cccc(F)c4)ccnc3O2)cc1OC (stereo not drawn)	-15.3	4.61µM*	-9.9%	?	7.31µM*	?
CCCCCCCNS(=O)(=O)c1ccc(OC)c2ncccc12	nt	nt	16.0%	nt	nt	nt
c1ccc(N2CCCCC2)c(Nc2nc3ccccc3n3cnnc23)c1	57.6	20.6µM*	0.0%	0.8%	?	13.3%
COC(=O)c1ccc(Oc2coc3cc(OCc4ccc(Br)cc4)ccc3c2=O)cc1	nt	nt	-1.6%	nt	nt	nt
COc1ccc2[nH]c(=O)c(CN(Cc3cccs3)Cc3nnnn3Cc3ccccc3)cc2c1	-26.1	?	0.0%	?	?	-12.7%
O=C(Cn1ccc2ccccc2c1=O)NCCC(=O)N1CCN(c2cccc(Cl)c2)CC1	6.3	?	-0.6%	-12.2%	14.6µM*	-7.1%
COC(=O)c1c(-c2cccs2)csc1NC(=O)COc1ccc(C(C)(C)C)cc1	nt	20.6µM*	-14.1%	nt	14.6µM*	nt
COc1ccc(-c2noc([C@@H]3CCCN3C(=O)Cc3cccc(C)c3)n2)cc1	nt	nt	8.9%	nt	nt	nt
COc1nnc(-c2ccc(N3CCCCC3)c(NC(C)=O)c2)c2ccccc12	?	18.4µM*	-9.4%	5.1%	?	2.6%
Cc1cccc2sc(N(CCN(C)C)C(=O)C3CCN(S(=O)(=O)c4cccs4)CC3)nc12	-61.2*	18.4µM*	?	-10.9%	?	-9.4%
CN(C)/N=C/C=C1\CCC/C(=C\c2ccc(F)c(F)c2)C1=O	-105.9*	25.9µM*	-65.1%	0.3%	?	-23.1%
COc1ccc(C(=O)c2ccc(Cl)cc2)c2ccccc12	-11.0	?	11.6%	-27.5%	?	-23.6%
N#Cc1c(Cl)nsc1NC(=O)c1ccccc1	?	8.2µM*	?	13µM*	13µM*	8.2µM*
CCN1C(=O)/C(=C\c2ccncc2)SC1=S	-6.7	-29.4%	-13.2%	-0.2%	-17.3%	-1.7%
SMILES	IL-1B inflam inh	TDP1 cell noCPT	ALOX12 inh	HT1080 IDH1KD tx	DT40 TDP1 CPT	HT1080NT lethal
Cc1c(-n2nnnc2SC(C)c2ccccc2)c(=O)n(-c2ccccc2)n1C (stereo not drawn)	nt	nt	3.1%	nt	nt	nt
Cc1ccc(CNCC(O)(c2ccccc2)c2ccccc2)cc1	-11.2	20.6µM*	0.0%	-10.9%	?	-6.1%
CC(N(C)CC(=O)NC(C)(C#N)C(C)C)C(C)(C)C (stereo not drawn)	nt	nt	-23.4%	nt	nt	nt
COc1cccc(/C=C2/Sc3ccc(C(=O)NCCN4CCCCCC4)cc3NC2=O)c1	-27.3	?	?	-16.4%	?	?
CC(C)(C)c1ccc(/C=N/Nc2nncn2N)cc1	-23.4	-2.8%	16.4%	?	-18.7%	-19.7%
CC(C)=C1C2C=CC1C1C(=O)N(c3ccc4c(c3)OCO4)C(=O)C21 (stereo not drawn)	5.6	20.6µM*	0.0%	1.0%	?	-4.5%
O=C(Nc1ccncc1)c1ccc2c(c1)C(=O)N(C1CCCCC1)C2=O	30.2	23.1µM*	0.0%	?	18.4µM*	-14.4%
COc1cc2c(NC3CCN(C)CC3)nc(N3CCCN(C)CC3)nc2cc1OCCCN(C)C	nt	?	nt	9.4%	?	2.7%
Cc1ccc(Cn2c(C(C)Nc3nc(C)cs3)nc3cc(Cl)c(Cl)cc32)cc1 (stereo not drawn)	15.7	?	?	0.4%	?	-23.5%
CC(SC1=NCCS1)C(=O)Nc1nnc(-c2ccc(Cl)cc2)s1 (stereo not drawn)	?	20.6µM*	2.8%[57.4 µM]	9.3%	14.6µM*	10.6%
COc1ccc(OC)c(NC(=O)N2CCCc3ccccc32)c1	-19.6	?	-6.4%	6.2%	?	12.6%
N#C/C(=C(/O)CN1CCCCC1)c1nc(-c2ccc(Cl)cc2)cs1	14.0	-7.7%	-26.9%	-7.0%[9.24 µM]	-14.9%	-0.1%
O=C(CN1C(=O)CSc2ccc(S(=O)(=O)N3CCCC3)cc21)Nc1cccc(Cl)c1	nt	23.1µM*	-8.7%	nt	?	nt
CCOCCn1c(CN2CCN(c3ccccc3)CC2)nc2c1c(=O)n(C)c(=O)n2C	15.6	16.4µM*	-0.6%	-4.5%	16.4µM*	-7.0%
FC(F)(F)c1cccc(CSc2nnc(-c3ccncc3)n2-c2ccc(Br)cc2)c1	nt	nt	18.3%	nt	nt	nt
COC(=O)c1ccc(C(=O)NC2CCCc3c2cnn3-c2cc(F)cc(F)c2)nc1 (stereo not drawn)	i	2.06µM*	-14.4%	16.4µM*	2.91µM*	?
COc1ccc(Sc2ccc(-c3nc4cnccn4c3NC3CCCCC3)cc2OC)cc1	?	13µM*	-11.5%	9.0%	14.6µM*	4.8%
O=C(N/N=C/c1c(O)n(-c2ccccc2Cl)c(=O)c2ccccc12)C1COc2ccccc2O1 (stereo not drawn)	50.9	?	nt	?	?	?
O=C(CCN1CCC(c2ccccc2)C1)c1cccc2ccccc12 (stereo not drawn)	nt	nt	25.1µM*	nt	nt	nt
COc1cc(Br)c(C(=O)c2nccc3cc(OC)c(OC)cc23)cc1OC	9.9	18.4µM*	1.6%	-15.0%	23.1µM*	?
CCOC(=O)Cn1nnnc1CN(Cc1ccc(OC)cc1)Cc1cc2cc(CC)ccc2[nH]c1=O	-89.2*	?	?	-4.9%[9.24 µM]	14.6µM*	-28.6%
